D1 potentiator = Potentiators of Human D1 Dopamine Receptor: qHTS; D(1A) dopamine receptor (Homo sapiens), P21728; HEK293 TREx D1 cells, calcium flux, dopamine EC20 potentiation; potentiation, % at 10 µM; hit rate 0.036% among 360,000; in the data active means potentiation above about 30%; further: 0% is about no effect
Target sequence (P21728 whole entry, looked up): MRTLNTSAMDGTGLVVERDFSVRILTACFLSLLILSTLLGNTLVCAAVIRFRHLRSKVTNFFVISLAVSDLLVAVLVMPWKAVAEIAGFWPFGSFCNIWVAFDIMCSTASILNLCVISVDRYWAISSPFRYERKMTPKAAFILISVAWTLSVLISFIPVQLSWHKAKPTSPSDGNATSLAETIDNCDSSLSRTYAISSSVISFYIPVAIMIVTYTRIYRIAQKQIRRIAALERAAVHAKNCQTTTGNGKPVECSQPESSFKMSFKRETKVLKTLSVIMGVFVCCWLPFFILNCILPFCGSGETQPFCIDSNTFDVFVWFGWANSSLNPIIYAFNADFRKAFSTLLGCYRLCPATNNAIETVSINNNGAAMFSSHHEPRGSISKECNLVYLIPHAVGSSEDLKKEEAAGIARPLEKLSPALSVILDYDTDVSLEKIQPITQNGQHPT
TRHR enhancer = qHTS for Small Molecule Agonists and Allosteric Enhancers of Human TRH Receptor: Primary Screen for Enhancers | Thyrotropin-releasing hormone receptor (Homo sapiens), P34981 | TRHR cells, fluo-8 calcium fluorescence, EC20 TRH enhancement | enhancement, % at 2 µM | hit rate 0.66% among 360,000; in the data active means enhancement above about 30%; further: 0% is about no effect
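TRHR-expressing cells loaded with fluo-8 calcium dye were read kinetically (ex 480/em 530) during compound addition, then stimulated with an EC20 of TRH (10 nM final). Enhancement of the Gq-mediated intracellular calcium response was scored.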
D1 antag = Antagonist of Human D 1 Dopamine Receptor: qHTS; activity change, negative = inhibition, % at 10 µM; D(1A) dopamine receptor (Homo sapiens), P21728; HEK293 TREx D1 cells, calcium flux, dopamine EC80; hits give low values; hit rate 3.2% among 360,000; AID 504652, 2011; in the data active means activity change below about -30%; further: on the % scale 0 is the no-effect control and ±100 the full control effect
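HEK293 T-REx cells expressing inducible, force-coupled D1 receptor; no-wash Ca dye, 30–90 min RT. Cmpd → 180 s read at 1 Hz → EC80 DA → 180 s read.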
D1 ag = Allosteric Agonists of the Human D1 Dopamine Receptor: qHTS. HEK293 T-REx D1 cells, calcium flux, agonist mode. hit rate 1% among 360,000. activation, % at 2 µM. D(1A) dopamine receptor (Homo sapiens), P21728. AID 504660, 2011; further: 0% is about no effect
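Tetracycline-induced HEK293 TREx D1 cells, force-coupled to calcium signalling, were dye-loaded with a no-wash calcium kit. Compound was pin-added after a 10 s baseline. Fluorescence was read kinetically at 1 cycle/s for 180 s, with calcium rises flagged as agonism.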
TRHR agonist = qHTS for Small Molecule Agonists and Allosteric Enhancers of Human TRH Receptor: Primary Screen for Agonists; activation, % at 2 µM; AID 493084, 2011; Thyrotropin-releasing hormone receptor (Homo sapiens), P34981; hit rate 0.18% among 360,000; TRHR cells, calcium flux fluo-8, FDSS agonist mode; further: 0% is about no effect
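TRHR-expressing cells, plated overnight in medium with 10% serum, were loaded with fluo-8 calcium dye at room temperature. After a 10 s baseline, library compound was pin-added and calcium release was recorded kinetically (ex 480/em 530) as agonist response.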
The depositor's hits bear a star. A selection: hits, their analogues and other compounds. The true share with any hit is near 4.7%. Unless noted, no stated cut-off is given here; in the data, active means activation above about 30%; inactive means the rest.

For COc1cccc(N2CC(C(=O)Nc3ccc(F)cc3)CC2=O)c1 (centres undefined) the results were D1 potentiator -4.0, TRHR enhancer 7.1, D1 antag 2.7, D1 ag 9.7 and TRHR agonist 1.6.
Screening COCCn1c(C)cc(C(=O)CSc2nc3ccccc3c(=O)n2Cc2ccco2)c1C returned D1 potentiator 0.2, TRHR enhancer 7.0, D1 antag 0.8, D1 ag 1.7 and TRHR agonist 0.1.
`CCOc1ccc(NC(=O)C2CCCN(S(=O)(=O)c3c(C)noc3/C=C/N(C)C)C2)cc1` (centres undefined) gave D1 potentiator -4.4, TRHR enhancer -2.0, D1 antag -1.5, D1 ag 5.4 and TRHR agonist 0.0.
`CCCCN(CC)Cc1ccc(CNC(=S)Nc2cccc(F)c2)o1` gave D1 potentiator -9.1, TRHR enhancer -9.5, D1 antag -0.5, D1 ag 34.0* and TRHR agonist -2.2.
Screening CCOc1ncccc1C(=O)OCC(=O)Nc1ccc(C)c(S(=O)(=O)N(C)C)c1 returned D1 potentiator -3.4, TRHR enhancer 36.1*, D1 antag -1.4, D1 ag 8.2 and TRHR agonist -0.5.
For Cc1ccc(N2CN=C3SCC(=O)N3C2)cc1C the results were D1 potentiator -4.8, TRHR enhancer 2.6, D1 antag 4.7, D1 ag -0.3 and TRHR agonist -0.3.
Cn1cccc1C(=O)NNC(=O)COc1ccccc1F was read as D1 potentiator -6.8, TRHR enhancer -3.3, D1 antag -47.0*, D1 ag -0.4 and TRHR agonist 0.5.
Screening CN1CCN(c2ccc(-c3nc(-c4ccccc4)no3)cc2[N+](=O)[O-])CC1 returned D1 potentiator -3.0, TRHR enhancer 3.6, D1 antag -37.5*, D1 ag 6.5 and TRHR agonist 0.3.
CCC(=O)N1CCc2cc(Br)cc(S(=O)(=O)N3CCCC(C(=O)NCc4cccc(OC)c4)C3)c21 (centres undefined) was read as D1 potentiator -1.1, TRHR enhancer 15.9, D1 antag -30.7*, D1 ag 2.6 and TRHR agonist -1.0.
For CC(NC(=O)c1ccc(F)cc1)c1nc2ccccc2[nH]1 (centres undefined) the results were D1 potentiator 5.8, TRHR enhancer -4.3, D1 antag -4.9, D1 ag 1.8 and TRHR agonist 0.1.
CCCOc1ccc(CCc2n[nH]c(=S)n2-c2ccccc2)cc1 was read as D1 potentiator 2.1, TRHR enhancer 3.9, D1 antag 4.1, D1 ag 6.0 and TRHR agonist -0.9.
CCOC(=O)c1c(S(=O)(=O)N2CCC(C(=O)N3CCN(c4cc(C)ccc4C)CC3)CC2)c(C)n(C)c1C was read as D1 potentiator -2.3, TRHR enhancer 1.4, D1 antag -92.3*, D1 ag -0.2 and TRHR agonist -0.7.
NS(=O)(=O)c1ccc(-n2nncc2C23CC4CC(CC(C4)C2)C3)cc1 was read as D1 potentiator -2.2, TRHR enhancer 4.2, D1 antag -90.8*, D1 ag 0.9 and TRHR agonist 0.1.
For COc1ccc(Nc2oc(COc3ccc(OC)cc3)nc2C#N)cc1 the results were D1 potentiator -12.6, TRHR enhancer -4.2, D1 antag -34.2*, D1 ag 0.5 and TRHR agonist 0.1.
Screening O=C1CC(N2CCN(c3ccc(O)cc3)CC2)C(=O)N1Cc1cccs1 (centres undefined) returned D1 potentiator 3.8, TRHR enhancer 4.2, D1 antag 4.4, D1 ag -0.4 and TRHR agonist 0.2.
For Cc1ccccc1C1CC(=O)Nc2ccc3ccccc3c21 (centres undefined) the results were D1 potentiator 1.6, TRHR enhancer -3.7, D1 antag 2.9, D1 ag 0.6 and TRHR agonist -1.3.
For Clc1ccccc1OCCCCN1CCCC1 the results were D1 potentiator -10.2, TRHR enhancer -0.8, D1 antag 7.9, D1 ag 1.8 and TRHR agonist 0.3.
`C/C(=N\OCc1nc2ccccc2c(=O)n1/N=C/c1cc(C)cc([N+](=O)[O-])c1O)c1ccccc1` gave D1 potentiator -0.1, TRHR enhancer -0.8, D1 antag -32.6*, D1 ag 11.8 and TRHR agonist 0.4.
For Cc1ccc(C)c(CN2C(=O)c3ccccc3S(=O)c3ccc(C(=O)NCCC4=CCCCC4)cc32)c1 (centres undefined) the results were D1 potentiator 2.1, TRHR enhancer 2.4, D1 antag 6.1, D1 ag 4.6 and TRHR agonist 0.7.
For O=C(CNC(=O)C1CCCCC1)Nc1ccccc1Cl the results were D1 potentiator 15.6, TRHR enhancer -1.6, D1 antag -93.2*, D1 ag 2.4 and TRHR agonist -0.5.
Screening COC(=O)c1ccc(-n2cncn2)c([N+](=O)[O-])c1 returned D1 potentiator -2.1, TRHR enhancer 36.9*, D1 antag 17.4, D1 ag 3.2 and TRHR agonist 0.1.
Screening CCc1c(C)sc(NC(=O)c2cc(C3CC3)on2)c1C#N returned D1 potentiator -3.1, TRHR enhancer 5.3, D1 antag -37.3*, D1 ag 0.5 and TRHR agonist 0.5.
CC(=O)c1ccc(C(=O)N(Cc2cccnc2)c2nc3c(Cl)cccc3s2)cc1 was read as D1 potentiator 1.4, TRHR enhancer 16.9, D1 ag -4.0 and TRHR agonist -1.0.
Cc1ccc(C2=NN(CCC(=O)NCCCN3CCOCC3)C(=O)CC2)cc1 was read as D1 potentiator -3.8, TRHR enhancer -0.2, D1 antag -6.4, D1 ag 4.5 and TRHR agonist -0.2.
`COc1cc(NC(=O)COC(=O)Cn2cnc3c2c(=O)n(C)c(=O)n3C)cc(OC)c1` gave D1 potentiator 5.2, TRHR enhancer 4.8, D1 antag 18.9, D1 ag 1.4 and TRHR agonist 0.3.
O=C1CCCCN1CCCC(=O)N1CCCC(Nc2ccccc2)C1 (centres undefined) was read as D1 potentiator -5.3, TRHR enhancer -5.6, D1 antag -50.8*, D1 ag 7.3 and TRHR agonist 0.6.
COc1ccc(-c2nc3cc(C)ccn3c2NC(=O)c2ccc(F)cc2)cc1 was read as D1 potentiator -0.8, TRHR enhancer 3.4, D1 antag -39.8*, D1 ag 0.9 and TRHR agonist -0.4.
O=C(NC1CC2CCCC(C1)N2Cc1ccccc1)c1ccc([N+](=O)[O-])cc1 (centres undefined) was read as D1 potentiator 0.8, TRHR enhancer 2.8, D1 antag -56.6*, D1 ag 4.4 and TRHR agonist -0.3.
`CCOc1ccc(-c2cc(C(=O)NCc3ccccc3Cl)c3ccccc3n2)cc1` gave D1 potentiator -2.2, TRHR enhancer -4.1, D1 antag -36.2*, D1 ag -1.7 and TRHR agonist 0.9.
N#CCCN(C(=O)COC(=O)c1ccc(S(=O)(=O)N2CCCC2)cc1)c1cccc(Cl)c1 was read as D1 potentiator -2.3, TRHR enhancer -3.6, D1 antag -6.4, D1 ag 31.2* and TRHR agonist 1.4.
